Results on 91 compounds are retold here after PubChem BioAssay AID449762 (Southern Research Specialized Biocontainment Screening …, 2010).

Each structure is given as a SMILES string. Among all 330,000 compounds or so, about 1,900 (0.58%) were called active. Not shown: some 4% with an inconclusive outcome. A selection follows. Potency and affinity values are given separately. A number with no mark means an inactive call. No stated cut-off is given here; in the data, inconclusive means inhibition above about 70% without an active follow-up result; inactive means below that.

This assay can be described thus: M. tuberculosis growth inhibition, HTS (AID 449762).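 Further: bacterial growth assessed after seven days of incubation.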 The following applies: M. tuberculosis H37Rv growth inhibition, 7H9 media; at 25 µM; hits give high values.
As a reminder, the inhibition is the change of the read-out against control, counted positive when it falls. On to `CC(CC(=O)N1CCN(S(=O)(=O)c2ccc(Cl)cc2)CC1)n1cncn1` (stereo unspecified), for which the inhibition was 7.22%.

Take `Cc1cc2nncn2c(Cc2ccccc2)n1`: the inhibition was -5.06%.

For the compound `CCCNC(=O)c1onc(CSc2ccccc2)c1C(=O)NCCC`, the inhibition is 3.78%.

Regarding `CCc1cc2c(=O)n(CC(=O)NC3CCCCC3)cnc2s1`, the inhibition is -19.5%.

Turning to `CCc1cc2c(=O)n(CC(C)C)cnc2s1`, the inhibition is 13.2%.

As to `Cc1sc2ncn(CC(=O)N(CC(=O)NC3CCCC3)Cc3cccs3)c(=O)c2c1C`, the inhibition was -6.3%.

As to `O=C(CCc1nc(-c2ccccc2F)no1)NCCc1ccccc1Cl`, the inhibition is -5.37%.

Consider `CC(=O)Oc1ccc(C(=O)Nc2cccc(C(=O)c3ccc(C)c(C)c3)c2)cc1`, for which the inhibition was 6.87%.

In the case of `O=C(C[n+]1cccc(C(=O)N/N=C/c2ccc(Br)cc2)c1)c1ccccc1`, the inhibition is -3.73%.

In the case of `O=C(N/N=C/c1ccc(O)cc1)c1cc[n+](Cc2ccccc2)cc1`, the inhibition is -5.45%.

Regarding `Cn1c(=O)n(C)c2cc([N+](=O)[O-])c(N3CCN(S(=O)(=O)c4ccc(C(C)(C)C)cc4)CC3)cc21`, the inhibition was -9.94%.

With `Cc1ccc(OCc2nc(C#N)c(N3CCN(Cc4ccccc4)CC3)o2)cc1`, the inhibition is -9.38%.

Turning to `CCN1CCN(c2oc(COc3ccc(Cl)cc3)nc2C#N)CC1`, the inhibition was 8.42%.

On to `CCCc1nc2oc3c(NCc4ccccn4)ncnc3c2c2c1COC(C)(C)C2`, for which the inhibition is -3.19%.

`CCOc1ccc(N2CC(C(=O)N3CCCCCC3)CC2=O)cc1` (stereo unspecified): the inhibition was -1.61%.

Take `COc1ccc(NC(=O)CSc2nnc3ccc(-c4ccccn4)nn23)c(OC)c1`: the inhibition was -1.07%.

In the case of `CNCc1ccccc1OCC(=O)Nc1ccccc1`, the inhibition is -16.8%.

Consider `CC(C)(CO)NCc1ccccc1OCC(=O)Nc1ccccc1`, for which the inhibition is -10.3%.

With `CCc1cc2c(SCC(=O)c3cccs3)ncnc2s1`, the inhibition was -6.51%.

Consider `CCNCC(=O)N1c2ccccc2CCc2ccc(NC(=O)OCC)cc21`, for which the inhibition was 8.22%.

As to `CCNCC(=O)N1c2ccccc2CCc2ccc(NC(C)=O)cc21`, the inhibition is -1.99%.

As for `Cc1ccc(Oc2ccc(Oc3ccc(C)cc3)nn2)cc1`, the inhibition is 1.77%.

On to `O=C(CN1CCN(S(=O)(=O)c2ccccc2)CC1)N1CCCCC1`, for which the inhibition is -3.13%.

As for `CCCn1c(NCc2ccc3c(c2)OCO3)nc2ccccc21`, the inhibition was 13.3%.

Turning to `CN(C)CCCn1c(NCc2ccc3c(c2)OCO3)nc2ccccc21`, the inhibition is -3.55%.

`CNC(=O)c1c(NC(=O)c2ccco2)sc2c1CCC2`: the inhibition is 8.18%.

In the case of `O=C(CCNS(=O)(=O)c1ccccc1)NNC(=O)COc1ccccc1F`, the inhibition was 0.68%.

On to `CCCOC(=O)c1cccc(NC(=O)COc2ccc([N+](=O)[O-])cc2)c1`, for which the inhibition was 66.4%.

`CC(=O)C(C)Oc1ccc(Cc2ncc(C(F)(F)F)cc2Cl)cc1` (stereo unspecified): the inhibition is 10.2%.

For `NC(=O)COc1ccc(Cc2ncc(C(F)(F)F)cc2Cl)cc1`, the inhibition is 5.51%.

As for `C=CCn1c(SCC(=O)c2c(N)n(C)c(=O)n(C)c2=O)nnc1-c1ccoc1C`, the inhibition is 2.92%.

For `CC(Sc1nnc(-c2cccnc2)n1N)C(=O)N1CCOCC1` (stereo unspecified), the inhibition is -0.03%.

Consider `COc1cc(C(=O)NCCC(=O)NCCN2CCCCCC2)cc(OC)c1OC`, for which the inhibition is -5.5%.

Turning to `COC(=O)COc1ccc(S(=O)(=O)NCCC2=CCCCC2)cc1`, the inhibition is 59.1%.

Consider `CCCNS(=O)(=O)c1ccc(OCC(=O)NCCC2=CCCCC2)cc1`, for which the inhibition is -5.92%.

Turning to `CC1CC(NS(=O)(=O)c2cc3c4c(c2)CCN4C(=O)CC3)CC(C)(C)C1` (stereo unspecified), the inhibition was 12.2%.

For the compound `Cc1ccc(-n2cc(-c3ccccc3)c3c(=O)[nH]cnc32)cc1`, the inhibition was 8.81%.

Take `O=c1[nH]cnc2c1c(-c1ccccc1)cn2-c1ccccc1`: the inhibition was 5.31%.

`COc1ccc(CCNC(=O)c2[nH]c(C)c(C(C)=O)c2C)cc1OC`: the inhibition is -6.23%.

Turning to `O=C(/C=C/c1ccco1)Nc1ccc(-c2nc3ccccc3[nH]2)cc1`, the inhibition is -5.99%.

In the case of `Cc1ccc(-c2nc3ccccc3[nH]2)cc1NC(=O)/C=C/c1ccco1`, the inhibition is 7.41%.

Consider `COC(=O)c1nnn(-c2nonc2N)c1CSc1ccccn1`, for which the inhibition is -4.14%.

Take `Cc1ccc(NC(=O)c2ccccc2SCC(=O)N2CCCC2)cc1S(=O)(=O)N(C)C`: the inhibition was -1.08%.

As to `COc1cccc(N(C(=O)Cn2nnc(-c3ccc(C)cc3)n2)C(C(=O)NC(C)(C)C)c2c[nH]c3ccccc23)c1` (stereo unspecified), the inhibition was -12.2%.

Regarding `CC(C)(C)NC(=O)C(c1c[nH]c2ccccc12)N(C(=O)Cn1nnc(-c2ccc(Cl)cc2)n1)c1ccccc1F` (stereo unspecified), the inhibition was 2.56%.

Take `Cc1cc([N+](=O)[O-])nn1CC(=O)Nc1cnc2ccccc2c1`: the inhibition was -3.67%.

As to `Cc1ccc(CCNC(=O)c2nn(C)c3c2CS(=O)(=O)c2ccccc2-3)cc1`, the inhibition is 3.98%.

Consider `CCOC(=O)C1CCN(C(=S)NC(=O)c2cccs2)CC1`, for which the inhibition is 0.89%.

In the case of `O=C(NC(=S)N1CCCCC1)c1cccs1`, the inhibition was 4.84%.

In the case of `Cn1c(-c2ccsc2)c(-c2cccs2)c2cc(-c3ccc4cc[nH]c4c3)ccc21`, the inhibition was -1.89%.

In the case of `Cc1ccc(NC(=O)C(c2ccccc2)N2CCN(C(=O)c3ccco3)CC2)cc1Cl` (stereo unspecified), the inhibition is -11.9%.

With `Cc1nn(-c2nc3ccccc3s2)c(N)c1-c1ccc(Cl)cc1`, the inhibition was 1.29%.

Turning to `Cc1nn(-c2nc3ccccc3[nH]2)c(=O)c2ccccc12`, the inhibition is 5.73%.

Regarding `Cc1cc(C)nc(NS(=O)(=O)c2ccc(NS(=O)(=O)c3ccccc3)cc2)n1`, the inhibition was -6.64%.

`CC1(C)Cc2c(sc3c2C(=O)N(c2ccccc2)C2=NCCCN23)CO1`: the inhibition is 1.18%.

On to `CCCC(=O)Nc1nc(C(=O)OCC)cs1`, for which the inhibition was 2.98%.

With `CCOC(=O)c1csc(NC(C)=O)n1`, the inhibition was 0.4%.

With `O=C(c1ccc(Cl)cc1)C1CCCN(Cc2cccc3cccnc23)C1` (stereo unspecified), the inhibition is 9.96%.

`O=C(CCCOc1ccc(Cl)cc1)Nc1cccc(C(=O)O)c1`: the inhibition was 7.01%.

Consider `O=C(OCCN1C(=O)c2ccccc2C1=O)c1ccco1`, for which the inhibition is -9.08%.

For the compound `O=C(OCCN1CCCCC1)c1cc2ccccc2o1`, the inhibition is -14.3%.

Regarding `COc1ccccc1/C=C/C=N/n1c(C2CCCCC2)n[nH]c1=S`, the inhibition is 0.81%.

With `CC(=O)c1ccc(N2CCN(C(=O)c3cc(-c4ccncc4)nc4ccc(Cl)cc34)CC2)cc1`, the inhibition was 7.21%.

For `CN1CCN(CCCNC(=O)c2ccc(/C=C3\Oc4ccccc4N(Cc4ccccc4F)C3=O)cc2)CC1`, the inhibition is 57.7%.

In the case of `Cc1cccc(CN2C(=O)/C(=C\c3ccc(C(=O)NCCN4CCOCC4)cc3)Sc3ccccc32)c1`, the inhibition is 49.5%.

With `Cc1ccc(Cn2nc(C)c(NC(=O)CSc3n[nH]c(C)c3[N+](=O)[O-])c2C)cc1`, the inhibition is -3.06%.

Turning to `O=C(NC1CCN(C(=O)N2c3ccccc3Sc3ccccc32)CC1)c1ccccc1Cl`, the inhibition was 62.3%.

`O=C(NC1CCN(C(=O)N2c3ccccc3Sc3ccccc32)CC1)c1ccco1`: the inhibition was -19.1%.

As for `Cc1sc2ncnc(SCC(=O)c3cccs3)c2c1C`, the inhibition is -19.7%.

Turning to `COC(=O)c1ccccc1NC(=O)c1cc2n(n1)C(C(F)F)CC(C(F)F)N2` (stereo unspecified), the inhibition is -2.91%.

On to `O=c1[nH]c(SCc2ccc(Cl)cc2)nc2ccccc12`, for which the inhibition is 4.03%.

In the case of `O=C(CSc1nc2[nH]ncc2c(=O)[nH]1)NCc1ccccc1`, the inhibition was -0.89%.

In the case of `CC1CC(C)CN(CCOc2ccccc2-c2ccccc2)C1` (stereo unspecified), the inhibition is 3.01%.

As for `O=C(COC(=O)c1ccc2c(c1)S(=O)(=O)N=C1CCCCCN12)NCCc1ccc(F)cc1`, the inhibition is -6.19%.

For `COCC(=O)N(Cc1cc2ccc(C)cc2[nH]c1=O)c1ccc(C)cc1C`, the inhibition is -1.78%.

`Cc1ccc(-c2c(C#N)c(N)nc3c2CCCCCC3)o1`: the inhibition was 21.5%.

On to `CSc1ccccc1NC(=O)CN(C)CC(=O)c1[nH]c(C)c(C(C)=O)c1C`, for which the inhibition is -0.15%.

`Cc1ccc(S(=O)(=O)N2CCN(C(=O)Cn3c(=O)oc4ccccc43)CC2)cc1`: the inhibition is 8.54%.

Consider `Cc1nc(-c2nc(-c3c(C(=O)NNC(=O)Nc4cccc(Cl)c4)noc3C)cs2)cs1`, for which the inhibition is 11.3%.

Turning to `Cc1nc(-c2nc(-c3c(C(=O)NNC(=O)Nc4ccccc4)noc3C)cs2)cs1`, the inhibition is -4.32%.

For `CC(=O)Nc1c(C(=O)NCc2ccccc2)nnn1Cc1ccccc1`, the inhibition was -10.2%.

As for `COc1ccc(N(CC(=O)Nc2ccc(C)cc2C)S(=O)(=O)c2c(C)n[nH]c2C)cc1`, the inhibition was 6.74%.

On to `COc1ccc(N(CC(=O)Nc2ccccc2C(=O)O)S(=O)(=O)c2ccc(C)c([N+](=O)[O-])c2)cc1`, for which the inhibition was -2.79%.

Regarding `COc1ccc(N(CC(=O)Nc2ccccc2F)S(=O)(=O)c2ccc(C)c([N+](=O)[O-])c2)cc1`, the inhibition is 0.33%.

`COc1ccc(N(CC(=O)Nc2ccc(Cl)cc2)S(=O)(=O)c2c(C)n[nH]c2C)cc1`: the inhibition is 2.17%.

Regarding `O=C(CCSc1nnc2ccccn12)Nc1ccc2c(c1)OCO2`, the inhibition is -0.07%.

For the compound `COc1ccc(OC)c(S(=O)(=O)Nc2cc(Cl)cc(Cl)c2)c1`, the inhibition was -2.29%.

With `CC(C)C(=O)NC(=S)/C=C1/N(C)c2ccccc2C1(C)C`, the inhibition is 2.15%.

With `CN1/C(=C\C(=S)NC(=O)c2ccccc2Cl)C(C)(C)c2ccccc21`, the inhibition is -5.96%.

In the case of `Cc1cccc(NS(=O)(=O)c2csc(C(N)=O)c2)c1C`, the inhibition is -0.04%.

As to `Cc1ccc(CC(=O)Nc2cc(C)ccn2)cc1`, the inhibition is 3.78%.
